# Measured values from ChEMBL document CHEMBL3988442, “University of Dundee, Small-Polar-MMV Screening Library” (2021).
# Screen size: about 69,000 compounds; about 1,000 (1.4%) showed an effect of 50% or more. For the sample, strong results were picked, then their nearest neighbours and some compounds at random.
# Tested on: Leishmania donovani
# Experiment: Leishmania intramacrophage assay
# Format: functional, organism-based
# Design: scale not given: in the data most compounds retested in dose-response had high values
structure (smiles),measurement,setting,value
CCC(CC(=O)NS(=O)(=O)C(C)C)c1ccccc1 (configuration not stated),Percent Effect,"30.3 µM, […]",-1.743%
Cc1cc(NC(=O)NCC(c2ccccc2)N2CCOCC2)n(C)n1 (configuration not stated),Percent Effect,30 µM,18.5%
C1CC(CN2CCO[C@H]3[C@H](OCC4CC4)CC[C@@H]32)CCO1.O=C(O)C(F)(F)F,Percent Effect,"30 µM, 30.03 µM",5.211%
Cc1ccc(NC(=O)CC2Cn3ncnc3NC2=O)cc1C (configuration not stated),Percent Effect,"30.3 µM, […]",22.77%
CN1CCOCC12CCN(c1ccc(C#N)cc1)CC2.O=C(O)C(F)(F)F,Percent Effect,"30.3 µM, […]",14.66%
COc1ccc(C2CCCN2C(=O)c2csc(NC(C)=O)n2)cc1 (configuration not stated),Percent Effect,"30 µM, 30.03 µM",22.16%
Cc1cc(C(=O)NCCc2nc3c(s2)CCCC3)n(C)n1,Percent Effect,"30.3 µM, […]",29.87%
O=C1CCc2cc(-c3csc(CCN4CCOC4=O)n3)c(F)cc2N1,Percent Effect,"30.3 µM, […]",-11.05%
CC(C)c1nc(C2CCCN(C(=O)c3ccc4c(c3)COC4)C2)no1 (configuration not stated),Percent Effect,30 µM,33.04%
CC(C)C(=O)N1CCC12CCCN(C(=O)c1ccccc1)C2 (configuration not stated),Percent Effect,"30.3 µM, […]",9.102%
Cc1occc1CNC(=O)C1(C)CCCN1C(=O)c1ccccc1 (configuration not stated),Percent Effect,"30.3 µM, […]",-78.28%
Cc1occc1CNC(=O)C1(C)CCCN(C(=O)c2ccccc2)C1 (configuration not stated),Percent Effect,"30.3 µM, […]",52.94%
Cc1cc(CNS(=O)(=O)CCCC#N)ccc1N(C)C,Percent Effect,"30.3 µM, […]",31.94%
CCOc1ncnc2c1CCN(Cc1csc(C)n1)CC2.O=C(O)C(F)(F)F,Percent Effect,"30.3 µM, […]",25.55%
CCOc1cc2c(cc1CNC(Cc1cccs1)c1nccs1)OCO2.Cl (configuration not stated),Percent Effect,"30.3 µM, […]",32.16%
Cc1[nH]c(-c2ccccc2)nc1C(=O)N1CCC(O)(CO)CC1,Percent Effect,"30.3 µM, […]",20.13%
Cc1[nH]c(-c2ccccc2)nc1C(=O)N1CCC2(CCCO2)CC1,Percent Effect,"30.3 µM, […]",62.09%
Cc1nccc(-c2ccccc2)c1C(=O)N1CCC2(CCCO2)CC1,Percent Effect,"30.3 µM, […]",-0.7591%
CS(=O)(=O)Cc1cccc(C(=O)N2CCCC(n3cccn3)C2)c1 (configuration not stated),Percent Effect,"30 µM, 30.03 µM",-5.751%
CCc1ccc(C(=O)N2CCC(c3nncn3CC)CC2)o1,Percent Effect,"30.3 µM, […]",-10.9%
COc1cc(CNC(=O)c2csc(Br)c2)ccn1,Percent Effect,"30.3 µM, […]",18.58%
Cc1cc(CN(CC(N)=O)CC(C)C)no1,Percent Effect,"30.3 µM, […]",34.93%
Cc1cc(CN(CC(N)=O)CC(C)C)on1,Percent Effect,"30.3 µM, […]",34.94%
Cc1ccc(-c2cc(CN(CC(N)=O)CC(C)C)on2)cc1,Percent Effect,"30.3 µM, […]",57.13%
CN(C)C(=O)CO[C@H]1CN(Cc2ccc3c(c2)OCO3)[C@@H]2COC[C@H]12.O=C(O)C(F)(F)F,Percent Effect,"30.3 µM, […]",10.2%
O=C(O)Cc1cccc(-n2ccnc2-c2ccc(Cl)s2)c1,Percent Effect,"30.3 µM, […]",-13.71%
CC(NC(=O)NCCCO)c1ccc2c(c1)NC(=O)CO2 (configuration not stated),Percent Effect,30 µM,9.165%
CC(NC(=O)C1CCN(C(=O)C2CC2)CC1)c1nncn1C(C)C (configuration not stated),Percent Effect,"30.3 µM, […]",27.99%
CC(NC(=O)C1CCCC1)c1nncn1C(C)C (configuration not stated),Percent Effect,"30.3 µM, […]",53.36%
CC(NC(=O)C1CCN(C(C)C)CC1)c1nncn1C1CCCC1 (configuration not stated),Percent Effect,"30.3 µM, […]",38.57%
Cc1ccc(CN2CCOC3(CCCN(c4cccc(F)c4)C3)C2)o1.O=C(O)C(F)(F)F.O=C(O)C(F)(F)F (configuration not stated),Percent Effect,"30.3 µM, […]",23.02%
O=C(NCCCOC1CCCCC1)C1NCCc2[nH]cnc21 (configuration not stated),Percent Effect,"30.3 µM, […]",6.477%
